This passage reports growth results from PubChem BioAssay (NCI).

Molecules are shown by their SMILES. About 83,000 compounds went through this panel and 20% of them were active in at least one assay; those are over-represented in the sample as a whole.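 The endpoint reported here, percent growth, reads 100 for growth as untreated, 0 for no net growth and -100 for all cells dead.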 Unmarked numbers belong to inactive results. Calls of active or inactive are those of the source. Rule for the calls: active = growth percent below 10; inactive = the rest.

Among the test systems are NCI-H23 lung; NCI-H226 lung; NCI-H322M lung; HOP-62 NSCLC; NCI-H460 lung; HOP-92 NSCLC; NCI-H522 lung; A549/ATCC NSCLC; 786-0 renal; COLO 205 colon.
Test in all cases: NCI-60 one-dose screen, 48 h (100 = growth as untreated, 0 = no growth, -100 = all killed)
Common to all, as to conditions: 10 µM unless noted

With `COC(=O)c1ccc(NC(=O)Nc2ccc(C(=O)OC)cc2)cc1`, the growth in the assay with NCI-H23 lung was 113%; in the assay on NCI-H226 lung, 99%; with NCI-H322M lung it was 104%; in the assay with HOP-62 NSCLC, 106%; with NCI-H460 lung, 110%; in the assay on HOP-92 NSCLC, 85.7%. In addition, the growth in the assay with NCI-H522 lung is 51.2%; in the assay with A549/ATCC NSCLC it was 94.7%; in the assay with 786-0 renal, 105%; in the assay with COLO 205 colon, 104%.
Take `Cc1cccc2c1C[C@@]1(C2=O)C(c2ccc(C(C)(C)C)cc2)=NOS1=O` (stereo not given in full): the growth with NCI-H23 lung was 83.2%; with NCI-H226 lung, 80.7%; in the assay with NCI-H322M lung it was 92.2%; in the assay with HOP-62 NSCLC, 90%; in the assay with NCI-H460 lung it was 92.2%; with HOP-92 NSCLC, 74.3%. The growth is 90.8% with NCI-H522 lung, 90.3% in the assay on A549/ATCC NSCLC, 99.7% in the assay with 786-0 renal and 105% in the assay with COLO 205 colon.
As to `Nc1c(C(=O)Nc2cccc(Cl)c2)sc2nc3c(cc12)CCCC3`, the growth in the assay on NCI-H23 lung was 103%; with NCI-H226 lung, 83.6%; with NCI-H322M lung it was 108%; in the assay on HOP-62 NSCLC it was 91.8%; in the assay with NCI-H460 lung, 100%; in the assay on HOP-92 NSCLC, 82.7%. The growth in the assay with NCI-H522 lung is 80.3%; in the assay on A549/ATCC NSCLC it was 81.7%; with 786-0 renal it was 89%; with COLO 205 colon, 92.2%.
With `CSc1nn2c(-c3ccc4ccccc4c3)ccnc2c1C#N`, the growth in the assay on NCI-H23 lung was 33.1%; in the assay on NCI-H226 lung, 24.9%; with NCI-H322M lung it was 56.2%; with HOP-62 NSCLC it was 18.6%; in the assay on NCI-H460 lung, -29.6% (active); with HOP-92 NSCLC, 33.8%. In addition, the growth was -23.4% (active) with NCI-H522 lung, 5.43% (active) in the assay on A549/ATCC NSCLC, 22.2% in the assay with 786-0 renal and 17% in the assay on COLO 205 colon.
On to `COc1ccc(/C=C/c2c(C(=O)/C=C/c3ccccc3)c(C)nc3ccccc23)cc1`, for which the growth in the assay with NCI-H23 lung was 20%; with NCI-H226 lung, 45.5%; in the assay on NCI-H322M lung, 28.4%; in the assay with HOP-62 NSCLC, -13.9% (active); with NCI-H460 lung, -48.1% (active); in the assay with HOP-92 NSCLC it was 66.2%. The growth is -24.5% (active) in the assay with NCI-H522 lung, 20.2% with A549/ATCC NSCLC, 13.5% in the assay on 786-0 renal and 3.63% (active) in the assay on COLO 205 colon.
With `CC(=O)c1ccc(Nc2nccc(-c3ccc4ccccc4c3)n2)cc1`, the growth is 94.4% in the assay on NCI-H23 lung; 57.1% in the assay on NCI-H226 lung; 97.8% in the assay with NCI-H322M lung; 102% in the assay on HOP-62 NSCLC; 98.4% in the assay with NCI-H460 lung; 97.5% in the assay on HOP-92 NSCLC. Moreover, the growth in the assay on NCI-H522 lung is 45.6%; in the assay with A549/ATCC NSCLC, 89.1%; in the assay with 786-0 renal, 96.9%; in the assay with COLO 205 colon it was 105%.
Take `CN(Cc1ccccc1)c1nc(Cl)c(C2CC(c3ccccc3)=NN2c2ccccc2)s1` (stereo not given): the growth with NCI-H23 lung was 88.3%; with NCI-H226 lung, 89%; in the assay with NCI-H322M lung, 97.6%; with HOP-62 NSCLC, 84.5%; with NCI-H460 lung it was 101%; in the assay with HOP-92 NSCLC it was 86%. Also, the growth in the assay with NCI-H522 lung was 77.8%; with A549/ATCC NSCLC, 85.7%; in the assay on 786-0 renal, 93.9%; with COLO 205 colon, 105%.
Take `O=C1c2ccccc2C(=O)c2c1c(C(=O)NCc1ccccc1)c1ccccn21`: the growth with NCI-H23 lung is 101%; in the assay with NCI-H226 lung it was 100%; in the assay with NCI-H322M lung, 99.4%; in the assay with HOP-62 NSCLC, 94.4%; in the assay on NCI-H460 lung, 107%; in the assay with HOP-92 NSCLC, 91.7%. For the same compound, the growth with NCI-H522 lung was 73.4%; with A549/ATCC NSCLC it was 76.8%; in the assay with 786-0 renal, 94.5%; with COLO 205 colon, 108%.
Consider `O=C(NCc1cccc(CNC(=O)Nc2nc3ccccc3[nH]2)c1)Nc1nc2ccccc2[nH]1`, for which the growth in the assay on NCI-H23 lung is -65.1% (active); in the assay with NCI-H226 lung it was -22.2% (active); with NCI-H322M lung, -7.92% (active); in the assay with HOP-62 NSCLC it was -46.2% (active); with NCI-H460 lung, -52.9% (active); in the assay on HOP-92 NSCLC, -27.7% (active). The growth was 1.54% (active) with NCI-H522 lung, -42.5% (active) in the assay with A549/ATCC NSCLC, -42.8% (active) with 786-0 renal and -2.34% (active) in the assay on COLO 205 colon.
On to `O=C(CN1CCN(c2cc3c(cc2F)c(=O)c(C(=O)O)cn3C2CC2)CC1)N/N=C/c1ccco1`, for which the growth in the assay on NCI-H23 lung is 104%; in the assay on NCI-H226 lung, 94.1%; in the assay with NCI-H322M lung it was 95%; with HOP-62 NSCLC, 82.8%; with NCI-H460 lung, 105%; with HOP-92 NSCLC, 87.9%. For the same compound, the growth in the assay on NCI-H522 lung was 93.5%; in the assay on A549/ATCC NSCLC, 90.6%; in the assay on 786-0 renal, 96.4%; with COLO 205 colon it was 102%.
`COc1ccc(C2=CC(c3cc(OC)c(OC)c(OC)c3)n3ncnc3N2)cc1` (stereo not given): the growth in the assay on NCI-H23 lung is 29.1%; in the assay with NCI-H226 lung, 51.1%; with NCI-H322M lung, 43%; in the assay with HOP-62 NSCLC it was 9.09% (active); in the assay on NCI-H460 lung, 0.735% (active); in the assay with HOP-92 NSCLC, 27%. Moreover, the growth in the assay with NCI-H522 lung was -13.3% (active); with A549/ATCC NSCLC it was 14.3%; in the assay with 786-0 renal, 17.9%; in the assay on COLO 205 colon, -64.8% (active).
With `Nc1nc(N)c(N=Nc2ccccc2)c(-c2ccccc2)n1`, the growth with NCI-H23 lung was 65.4%; in the assay on NCI-H226 lung, 55.4%; in the assay on NCI-H322M lung it was 70.1%; in the assay on HOP-62 NSCLC, 46.9%; in the assay with NCI-H460 lung it was 48.7%; in the assay on HOP-92 NSCLC it was 38.8%. For the same compound, the growth is 49.2% with NCI-H522 lung, 63.8% with A549/ATCC NSCLC, 60.7% with 786-0 renal and 65.8% in the assay on COLO 205 colon.
For the compound `Cc1ccc(C(=O)Nc2cccc(C#Cc3cccc4[nH]nc(N)c34)c2)cc1C(F)(F)F`, the growth was 51.8% with NCI-H23 lung; 55.8% in the assay with NCI-H226 lung; 79.2% in the assay on NCI-H322M lung; 58.7% in the assay with HOP-62 NSCLC; 75.6% in the assay with NCI-H460 lung; 63.8% with HOP-92 NSCLC. For the same compound, the growth with NCI-H522 lung was 60.2%; with A549/ATCC NSCLC, 67.5%; in the assay on 786-0 renal, 62.6%; in the assay with COLO 205 colon it was 40.2%.
`Cc1ccc(-c2csc(NC(=O)c3ccccc3CN3C(=O)c4ccccc4C3=O)n2)cc1`: the growth with NCI-H23 lung was 93.3%; in the assay with NCI-H226 lung it was 92%; in the assay with NCI-H322M lung it was 95.1%; with HOP-62 NSCLC, 99.1%; with NCI-H460 lung it was 109%; in the assay with HOP-92 NSCLC, 89.6%. Moreover, the growth is 82.1% in the assay with NCI-H522 lung, 86.4% in the assay with A549/ATCC NSCLC, 95.8% with 786-0 renal and 103% in the assay with COLO 205 colon.
Take `Nc1nc(NC(=O)Nc2ccc(C(=O)O)cc2)nn1-c1ccc(S(N)(=O)=O)cc1`: the growth with NCI-H23 lung is 97.9%; in the assay with NCI-H226 lung, 92.1%; in the assay on NCI-H322M lung, 90.4%; in the assay with HOP-62 NSCLC it was 93.6%; in the assay on NCI-H460 lung it was 95.6%; with HOP-92 NSCLC, 78.3%. The growth with NCI-H522 lung was 97.7%; with A549/ATCC NSCLC it was 82.8%; in the assay with 786-0 renal, 97.8%; in the assay on COLO 205 colon, 111%.
For the compound `O=S(=O)(NCCCNc1nccc(-c2c(-c3cccc(F)c3)nc3occn23)n1)c1ccc(F)cc1`, the growth in the assay on NCI-H23 lung was 84.4%; with NCI-H226 lung, 39.6%; in the assay on NCI-H322M lung, 73.2%; in the assay on HOP-62 NSCLC, 63.7%; in the assay with NCI-H460 lung it was 52.7%; in the assay with HOP-92 NSCLC, 61.4%. Moreover, the growth with NCI-H522 lung is 38.7%; in the assay with A549/ATCC NSCLC, 31.1%; in the assay with 786-0 renal it was 66%; with COLO 205 colon, 17.7%.
